Screening results (PubChem)
RN4220 kill: growth inhibition of S. aureus RN4220, primary screen, OD600; 16 h; inhibition, % (test concentration not listed); 0.33% of 330,000 active; AID 1259311, 2017; in the data active = inhibition above about 85%;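 note: plate controls were untreated cells for no effect and reference antibiotic for full effect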
PfHsp40 rescue: rescue of yeast from PfHsp40 toxicity, primary screen, S. cerevisiae, ATP luminescence; S. cerevisiae expressing PfHsp40, growth rescue; AID 504582, 2011; growth rescue, % at 12.5 µM; 0.68% of 340,000 active; in the data active = growth rescue above about 28%, passing the limit was not always enough; inconclusive = no clear call, values can overlap the other calls;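 note: yeast W303a lacking pdr1 and pdr3 grown in galactose medium; growth measured after three days at 30 °C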
PrP 5UTR inh: inhibition of PrP 5' UTR reporter expression; 0.35% of 340,000 active; inhibition, % (test concentration not listed); AID 488862, 2010; cell-based PrP 5' UTR mRNA reporter, plate reader; in the data active = inhibition above about 52%; note: 0 = median of the neutral control wells
Sa ugtP lethal: growth inhibition of ugtP-null S. aureus, primary screen, RN4220 ugtP deletion, OD600. 16 h. growth inhibition, % (test concentration not listed). 0.54% of 330,000 active. AID 1259309, 2017; in the data active = growth inhibition above about 68%;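 note: plate controls were untreated wells for no effect and antibiotic for full effect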
BJeLR viability: MLPCN primary cell-based screen for lethality selective to Ras in HRASV12 cells. BJeLR (HRASV12) viability, CellTiter-Glo ATP luminescence, 48 h. 0.17% of 300,000 active. inhibition, % (no concentration beside the values); in the data active = inhibition above about 50%; inconclusive = no clear call, values can overlap the other calls
Y pestis TopoI: Yersinia pestis topoisomerase I inhibitors, primary screen, biochemical, cleavage product accumulation, plate reader, single point | DNA topoisomerase I (Yersinia pestis CO92) | Y. pestis Topo-I cleavage product accumulation | activity, % at 10 µM | 0.064% of 360,000 active | AID 504884, 2011; in the data active = activity above about 50%, passing the limit was not always enough; inconclusive = no clear call, values can overlap the other calls
PrP UTR cherry: prion 5' UTR mRNA inhibition, cherry-pick retest | shares compounds with PrP 5UTR inh | cell-based prion protein 5' UTR reporter, plate reader | inhibition, % at 2.5 µM | 48% of 1,100 active | AID 504592, 2011; in the data active = inhibition above about 54%; inconclusive = no clear call, values can overlap the other calls
The depositor's hits bear a star; ? = inconclusive; · = no result shown. Only some compounds are listed: those with a hit (about 1.4% of all), similar ones and a draw of the others.

SMILES	RN4220 kill	PfHsp40 rescue	PrP 5UTR inh	Sa ugtP lethal	BJeLR viability	Y pestis TopoI	PrP UTR cherry
Oc1ccc(Cl)cc1C=Nc1ccccc1Br	10.4	-0.3	57.4*	5.9	-12.2	-2.4	-5.8
CC1CN(C(C)CO)C(=O)c2cc(NC(=O)C3CCCCC3)ccc2OC1CN(C)S(=O)(=O)c1ccccc1 (stereo not drawn)	-1.0	·	·	-18.5	·	·	·
CCOC(=O)Cc1[nH]nc2c1C(c1ccsc1)C(C#N)=C(N)O2 (stereo not drawn)	13.2	-1.6	53.0*	7.3	-1.3	6.1	-9.5
Nc1ccc(O)c(-c2nc3ccccc3s2)c1	-3.6	1.3	-27.7	-1.6	3.0	6.5	·
COc1ccc(Cl)cc1C1=CC(=O)CC(c2ccc(F)cc2)C1 (stereo not drawn)	-1.0	·	·	0.6	·	·	·
COc1ccccc1-c1nnc2n1N=C(c1ccc(O)c(O)c1)CS2	4.5	0.1	60.7*	-8.9	24.9	8.1	89.9*
Cc1ccc(-n2c([S-])c(C(=O)Nc3ccc(OC(F)F)cc3)[n+]3ccc(C(=O)NCCO)cc23)cc1C	-6.6	0.9	78.2*	-13.4	-0.5	2.3	-0.2
COc1ccc2c(c1OC)c(=O)n1c3ccc(OC(C)C(=O)NCCN4CCOCC4)cc3c3ccnc2c31 (stereo not drawn)	-0.7	0.0	-30.3	4.4	7.8	19.5	·
Cc1cccc(Cn2cc(C=O)c3ccccc32)c1	4.4	3.1	19.2	3.2	-3.9	9.5	·
Cc1ccc(C(=O)O/N=C(\N)c2ccccn2)c(C)c1	·	-1.2	94.9*	·	22.0	-2.4	96.9*
CC(C)(Cc1ccccc1)[N+]([O-])=Cc1ccccc1	-2.8	·	·	-3.2	·	·	·
COc1ccc(-n2c(Cc3cc(=O)[nH]c(=O)[nH]3)nnc2SCC(=O)NC2CCCC2)cc1	-3.7	5.0	61.2*	-2.7	-10.6	3.6	-5.5
C=CCOC(=O)C1=CC(c2ccc3c(c2)OCO3)CC(OCCCCO)O1 (stereo not drawn)	8.7	·	·	12.8	·	·	·
CCOC(=O)c1c(C)[nH]c(C(=O)OCCOc2ccccc2C)c1C	0.8	0.2	81.5*	-4.7	-5.2	36.6	-59.9
COC(=O)CCCC1CC2(CC(CCCO[Si](C)(C)C(C)(C)C)N1C(=O)OC(C)(C)C)OCCO2 (stereo not drawn)	8.5	·	·	-7.1	·	·	·
COc1ccccc1C1CN(c2ccccc2)N=C1c1cccs1 (stereo not drawn)	-15.0	1.2	-14.3	44.2	-4.9	-17.2	·
Cc1cccc(N=c2c([N+](=O)[O-])nn(-c3ccc(Cl)cc3)n2O)c1	-3.8	-1.1	-24.6	4.4	13.0	-2.7	·
Cc1c2c(=O)n(-c3nc4ccccc4s3)nc-2cc(O)n1Cc1ccccc1	14.7	0.4	64.8*	-3.8	·	1.3	34.8
COc1ccc(C(=O)O/N=C(\N)c2ccccn2)cc1	·	0.1	88.1*	·	-1.5	11.6	93.5*
CS(=O)(=O)N1CCN(c2ncnc3c2cnn3-c2ccccc2)CC1	5.8	0.0	55.3*	5.9	-6.3	0.8	-28.0
C[C@@]12C(=O)N(CCO)CC(=O)N1C(C=Cc1ccccc1)C1C(=O)N(c3ccccc3)C(=O)C12 (stereo partly drawn)	1.4	·	·	2.9	·	·	·
COc1ccc(Br)cc1C=NNC(=O)c1ccc(COc2ccc3c(c2)CCC3)o1	-3.1	·	·	-0.2	·	·	·
CC1C=C(C(=O)N2CCN(Cc3ccc4c(c3)OCO4)CC2)OC(OCCCCO)C1 (stereo not drawn)	4.2	·	·	0.7	·	·	·
CC(=O)N1c2ccc(F)c(F)c2CC1C (stereo not drawn)	8.6	·	·	8.5	·	·	·
CCN(CC)S(=O)(=O)c1ccc(N2CCOCC2)c(NC(=O)c2cc(-c3ccccn3)nc3ccccc23)c1	-5.7	-0.6	66.5*	7.3	7.7	0.6	23.8
C#CCOCCOCCOCCNc1nc(N2CCN(C(=O)C(CCC(=O)O)n3cc(C(N)C(C)CC)nn3)CC2)nc(N2CCN(C(=O)C(C(C)CC)n3cc(C(N)CC(C)C)nn3)CC2)n1 (stereo not drawn)	0.3	·	·	7.6	·	·	·
